Bioassay records from PubChem BioAssay.
TEAD-YAP block: TEAD-YAP interaction inhibition, primary screen, TEAD-YAP interaction inhibitor project, luminescence, HEK-TIYL cells; 640,000 tested, 1.4% active; AID 1259422, 2018; inhibition, % at 9.12 µM; TEAD-Gal4/YAP UAS-luciferase luminescence; in the data active = inhibition above about 32%;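 also: 0% = median of test compound wells and 100% = reference inhibitor wells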
FBW7 act: FBW7 E3 ligase activators, primary screen, biochemical, AlphaScreen, human; F-box/WD repeat-containing protein 7 (Homo sapiens), Q969H0; normalized activity (activation), % at 26.1 µM; 650,000 tested, 0.13% active; AlphaScreen FBW7–phospho-cyclin E peptide binding, activator screen; in the data active = normalized activity above about 1.9%;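 also: purified mutant Fbw7 with reduced substrate affinity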
GPR151 ag: activators of human GPR151, primary screen, cell-based, PathHunter beta-arrestin, luminescence; G-protein coupled receptor 151 (Homo sapiens), Q8TDV0; PathHunter beta-arrestin GPR151 cells; activation, % at 11.2 µM; 650,000 tested, 1% active; AID 1508602, 2020; in the data active = activation above about 4.9%;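 also: 0% = median of compound wells and 100% = cells with positive control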
MITF primary: MITF inhibitors, primary screen, biochemical, AlphaScreen, human; inhibition, % at 2.6 µM; 650,000 tested, 0.91% active; Microphthalmia-associated transcription factor (Homo sapiens), O75030; AlphaScreen MITF homodimerization, bead proximity signal; in the data active = inhibition above about 50%;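 also: 0% = vehicle wells with protein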
Target sequence (O75030 whole entry, looked up): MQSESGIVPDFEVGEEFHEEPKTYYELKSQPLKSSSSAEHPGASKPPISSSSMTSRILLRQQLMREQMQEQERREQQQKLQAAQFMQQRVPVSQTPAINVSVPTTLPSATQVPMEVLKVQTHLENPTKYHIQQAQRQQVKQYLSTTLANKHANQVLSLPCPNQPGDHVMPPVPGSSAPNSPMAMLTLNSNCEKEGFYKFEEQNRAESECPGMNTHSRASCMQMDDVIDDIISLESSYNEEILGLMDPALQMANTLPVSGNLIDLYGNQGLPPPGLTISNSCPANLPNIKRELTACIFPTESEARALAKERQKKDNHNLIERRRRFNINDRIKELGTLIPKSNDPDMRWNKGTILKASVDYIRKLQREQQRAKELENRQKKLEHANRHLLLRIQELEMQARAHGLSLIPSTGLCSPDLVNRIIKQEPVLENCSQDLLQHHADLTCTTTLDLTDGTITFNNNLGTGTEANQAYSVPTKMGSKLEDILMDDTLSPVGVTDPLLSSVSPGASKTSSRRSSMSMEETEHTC
GPR151 conf act: GPR151 activators, triplicate retest, confirmation, cell-based, PathHunter beta-arrestin, luminescence | GPR151 PathHunter beta-arrestin cells, 90 min; % of EA-reagent control over plate median | 6,700 tested, under 10 active | activation, % at 11.2 µM | shares compounds with GPR151 ag;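 active = mean percent activation across replicates above the confirmation screen cutoff of 4.91%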
GPR119 counter: GPR119 activators in beta-arrestin cells, counter-screen for GPR151 activator project, cell-based, PathHunter beta-arrestin, luminescence, triplicate; shares compounds with GPR151 ag; 90 min; 0 = compound-well median, 100 = enzyme-acceptor control; activation, % at 11.2 µM; 6,700 tested, 0.3% active;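 active = mean percent activation in the counterscreen above 29.09%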;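 also: counterscreen on off-target GPR119 to flag nonselective hits from the GPR151 activator screen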
An asterisk follows results filed as active; / = no result given; ! = not active in a repeat. Only some compounds are listed: those with a hit (about 3.5% of all), similar ones and a draw of the others.

SMILES	TEAD-YAP block	FBW7 act	GPR151 ag	MITF primary	GPR151 conf act	GPR119 counter
O=c1oc2ccc3ccccc3c2c(=O)c2ccccc12	-4	0	0	1	/	/
CCC(C)NC(=O)CCc1c(C)nc2c(-c3ccc(F)cc3)c(C)nn2c1C (stereo not drawn)	3	1	0	-2	/	/
CC(=O)NC1C(Oc2cc(C)ccc2C)OC(CO)C(O)C1O (stereo not drawn)	3	0	5.8*	-17	0	0
CC(C)CC(NC(=O)c1ccc(Cl)cc1Cl)C(=O)O (stereo not drawn)	-1	0	-1	6	/	/
CN(CC(=O)Nc1ccc(Cl)cc1)CC(=O)Nc1ccc(C(N)=O)cc1	4	0	5.4*	-6	0	-9
O=C1C(=O)N(Cc2ccc(Cl)c(Cl)c2)c2ccc([N+](=O)[O-])cc21	8	0	2	-4	/	/
CCOC(=O)C1=C(C)NC(=O)NC1c1ccc(OCc2ccccc2)cc1 (stereo not drawn)	-17	0	-1	3	/	/
COc1cc(/C=N\NC(=O)c2ccc([N+](=O)[O-])cc2)ccc1OC(=O)c1ccco1	1	0	11*	9	-1	-5
Nc1cc(C(=O)OCC(=O)Nc2cccc(S(N)(=O)=O)c2)ccc1Cl	2	0	6.4*	9	0	-3
COc1ccc(/C=C(\C#N)C(=O)NCc2cccc(Cl)c2)c(OC)c1OC	-1	0	-2	-3	/	/
CCOc1ccc(NC(=O)CNC(=O)c2ccc(C(C)(C)C)cc2)cc1	8	0	9.1*	8	0	-9
Cc1ccc(Cn2c(=O)c3ccccc3n(Cc3nc(-c4ccccc4Cl)no3)c2=O)cc1	-7	1	-1	19	/	/
COC(=O)CN1C(=O)S/C(=C\c2cc(Br)c(OC)c(OC)c2)C1=O	-1	0	14*	9	1	3
O=C(Nc1ccc(F)c(Cl)c1)C1CCCN1C(=O)OCc1ccccc1 (stereo not drawn)	1	1	2	-5	/	/
COc1cc(SC)ccc1C(=O)Nc1ccc2c(c1)OC(C)(C)O2	-54	0	5.2*	-10	0	-1
O=C(O)CN1C(=O)/C(=C/c2ccc(I)o2)SC1=S	-2	0	6.7*	55*	0	0
CCOC(=O)c1c(C)[nH]c(C)c1C(=O)COC(=O)c1ccc(O)cc1	-1	0	-1	8	/	/
N#Cc1cccc(C(=O)NC2CCCC2)c1	10	0	5.2*	-3	3	5
CNC(=O)c1ccccc1Nc1cc(Nc2ccc(N3CCOCC3)cc2OC)ncc1Br	9	0	0	14	/	/
Cc1nc2ccccc2n1CCNS(=O)(=O)c1ccc(F)cc1	-12	0	6.4*	34	1	6
OCCC1CN(Cc2nc(-c3ccc(Cl)cc3)no2)CCN1C1CCCC1 (stereo not drawn)	3	0	0	6	/	/
Cc1cc(OCC(=O)Nc2ccccc2F)ccc1Br	-50	0	0	-13	/	/
CCOc1ccc(/C=C(/C#N)c2ccc3c(c2)OCO3)cc1	15	0	-1	0	/	/
O=C(O)c1cccc(CSc2n[nH]c(-c3ccco3)n2)c1	-1	0	0	15	/	/
NC1=NN=C(c2ccc(Cl)cc2)CS1	0	0	1	-2	/	/
SMILES	TEAD-YAP block	FBW7 act	GPR151 ag	MITF primary	GPR151 conf act	GPR119 counter
COc1cc(C(=O)OCC2CC(c3ccccc3)=NO2)cc(OC)c1OC (stereo not drawn)	3	0	5.4*	3	-1	-10
NNC(=O)/C(=C\c1ccccc1)NC(=O)c1ccccc1	7	0	1	-1	/	/
CCOc1ccccc1-n1nnc(C(=O)OCc2ccc(F)cc2)c1C	-6	0	-1	-9	/	/
COc1ccc(NC(=O)Cn2nnc(-c3ccccc3NC(=O)c3cccs3)n2)cc1	-10	0	0	5	/	/
Cc1ccc(C(=O)NC2=NCCS2)cc1	-67	0	-2	2	/	/
Cc1cccc(-c2cnc(C)nc2C2CCCN(C(=O)CN(C)C)C2)c1 (stereo not drawn)	-1	0	14*	-3	1	-1
O=C(NC1CC1)c1cc(=O)[nH]c2ccc(Br)cc12	-15	0	6.2*	3	0	20
COc1cccc(-n2c(SCC(=O)N3CCC(C)CC3)nc3n[nH]c(C)c3c2=N)c1	13	0	0	15	/	/
Cc1cc(Nc2ccc(N3CCOCC3)cc2)nc(Nc2ccccn2)n1	12	0	3	8	/	/
Cc1ccc(CN=Cc2c(NCc3ccc(C)cc3)nc3ccccn3c2=O)cc1	-16	0	5.3*	1	0	-1
CC(=O)NNC(=O)CSc1nc2sc3c(c2c(=O)[nH]1)CCCC3	-8	0	-1	-1	/	/
COc1ccccc1N/C(N)=N/c1nc(C(F)(F)F)cc(=O)[nH]1	7	0	5.1*	-9	-1	-8
CCOc1ccccc1C1CC(=O)C2=C(C1)Nc1ccccc1NC2c1ccc(OC)cc1 (stereo not drawn)	-6	0	-1	0	/	/
N#Cc1c(C(F)(F)F)cc(-c2cccs2)nc1SC1CC(=O)N(c2ccccc2)C1=O (stereo not drawn)	0	1	5.1*	-3	0	7
COC(=O)C1=C(C)Nc2ncnn2C1c1cc(Br)c(O)c(OC)c1 (stereo not drawn)	-20	0	-1	-8	/	/
Cc1sc2nc(SCC(=O)N3CCCCC3C)nc(N)c2c1C (stereo not drawn)	-5	0	11*	1	0	3
O=C(N[C@H]1CCCCNC1=O)c1ccc(CN2CCC(c3ccccc3)CC2)[nH]c1=O	3	0	5.3*	-13	0	6
Cc1cc2nc(C3CCCCN3C(=O)CCc3c(C)noc3C)[nH]c2cc1C (stereo not drawn)	0	0	0	-4	/	/
COC(=O)CCCNc1nc(CN2CCNC(=O)C2)nc2ccccc12	-2	0	-1	-1	/	/
CC1CCN(S(=O)(=O)c2coc(C(N)=O)c2)CC1	-14	0	10*	-9	0	11
O=C(CCc1ccccc1)Nc1ccc2nc(SCC(=O)Nc3ccc(Br)cc3)sc2c1	3	0	2	-4	/	/
CC(C)Cc1nc(SCC(=O)Nc2ccccc2)c2c(=O)n(C)c(=O)n(C)c2n1	4	0	8.1*	-13	0	11
CC(C)(C)C(=O)NC(=O)Nc1ncc(S(C)(=O)=O)c(-c2ccc(C(F)(F)F)cc2)n1	-1	0	8.0*	-3	-1	-5
COc1ccc(Nc2cc(-c3cncc(-c4cccs4)c3)nc(C)n2)cc1	2	0	6.0*	5	-1	-11
COCC(=O)N1CCN(CC(=O)c2ccco2)CC1	5	0	4.9*	9	0	-7
